The list is not random: actives were taken first. Their share in the collection is about 1.9%.
PKM2 activator: activators of human pyruvate kinase M2; P14618; purified PKM2, Kinase-Glo ATP luminescence, activation; response scale: 0% is enzyme alone, no compound; Potency, µM (doses to about 57.5 µM), inactives show at the highest dose activation, most hits filed as activators; 260,000 compounds, 0.34% hits; also: potency is read from the fitted curve at half-maximal effect; % is scaled to controls: 0 for no effect and ±100 for the full control effect; nearly all actives have a fitted effect of over 55% in size
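Kinase-Glo luminescence reports ATP generated from ADP (0.1 mM) and PEP (0.5 mM) by purified hPK-M2 after 1 h at room temperature, pH 7.2 imidazole buffer; intermediate enzyme activity allows detecting inhibitors and activators.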
ClpP mod: qHTS Assay for Activators of ClpP. purified B. subtilis ClpP, FRET peptide cleavage, 20 min. 340,000 compounds, 1.9% hits. Potency, µM (series often up to 57.5 µM), inactives show at the highest dose activity change, negative = active; active = well fitted falling curve with a large enough effect; inconclusive = small, poorly fitted or top-dose-only effect; inactive = no such curve, though single readings can be large or run the other way; also: potency is read from the fitted curve at half-maximal effect; the source files actives as falling curves though it sought activators and does not explain the sign; nearly all actives have a fitted effect of over 65% in size
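Purified B. subtilis ClpP, 10 microg/mL final in Tris/HCl pH8 with KCl, BSA, glycerol and Tween-20, cleaved an Abz/nitrotyrosine-quenched decapeptide. Fluorescence (ex 320, em 430) was read at 0 and 20 min at room temperature. Delta was normalized to 5.8 microM ADEP and DMSO/no-enzyme controls.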
USP2a inh: blocks human ubiquitin-specific protease USP2a; O75604; USP2 core, Ub-CHOP2 coupled fluorogenic reporter, 485/531; Potency, µM (titrated, usually from 38.3 µM), for the others: at the top dose activity change, negative = inhibition, hits mostly inhibitors; 330,000 compounds, 0.01% hits; AID 463254;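 also: potency is read from the fitted curve at half-maximal effect; plate controls were DMSO wells for no effect and full inhibition by NEM control for full effect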
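USP2 core (10nM final) preincubated 30min RT with compound in 20mM Tris-HCl pH 8.0, 2mM CaCl2, 2mM beta-mercaptoethanol, 0.05% CHAPS; 25nM Ub-CHOP2 plus 25nM reporter substrate added, fluorescence (Ex485/Em531) read after 60min.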
Integrin act MD: activates integrin-mediated alleviation for muscular dystrophy. alpha7betagal myoblasts, beta-gal FDG fluorescence, 48 h. Potency, µM (titrated, usually from 38.3 µM), for the others: at the highest dose activation, usual class: activators. 350,000 compounds, 0.064% hits;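 also: potency is read from the fitted curve at half-maximal effect; 100% = response of the positive control SU9516; nearly all actives have a fitted effect of over 60% in size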
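Alpha7betagal+/- myoblasts (passage 13) were plated 16-24 hr, then exposed to compounds (1:260 dilution of DMSO stock) for 48 hours at 37C. After MPER lysis, β-galactosidase reporter activity was read as FDG fluorescence (ex 480/em 540) after 30 minutes.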
Pin1 inhibitor: inhibitors of human Pin1; 390,000 compounds, 0.009% hits; Potency, µM (top dose mostly 115 µM), for inactives: at the highest dose activity, negative = inhibition, actives largely listed as inhibitors; Q13526; Pin1 FP peptide displacement, HiFluor488, 10 min; active = well fitted inhibition curve with a large enough effect in the polarisation, with a control signal flat, not every such curve was filed as active; inconclusive = small, poorly fitted or top-dose-only effect, or effect the other way, or a change in a side signal; inactive = no such curve, though single readings can be large or run the other way; the % refers to the polarisation; also: potency is read from the fitted curve at half-maximal effect; % is scaled to controls: 0 for no effect and ±100 for the full control effect
IL-2 act: activators of IL-2; IL-2 activation reporter assay, cell-based qHTS; stimulated with anti-CD3/CD4/CD28 beads; in transgenic mouse T cells; activation, % (series mostly up to about 46 µM); 360,000 compounds, 0.065% hits; AID 652025; in the data active = activation above about 50%; inconclusive = mostly about 30% to 49%; also: 0% is about no effect
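Unstimulated transgenic mouse T cells preincubated 60 min with compound, then stimulated with anti-CD3/anti-CD4-coated beads plus anti-CD28 for 18 h at 37 degrees C. IL-2 response read as EGFP and DsRed fluorescence by plate cytometry.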
Starred values were filed as active, the others as inactive; ? = inconclusive; nt = not tested or not shown; [ ] = another dose, or the depositor's remark. Unless noted, calls follow the shape of the dose curve; as a rule, active = well fitted curve in the direction sought with a large enough effect; inconclusive = small, poorly fitted or top-dose-only effect, or another doubt; inactive = no such curve, though single readings can be large; an effect the other way counts as inactive or inconclusive.

SMILES	PKM2 activator	ClpP mod	USP2a inh	Integrin act MD	Pin1 inhibitor	IL-2 act
Cc1ccc(CN(Cc2cccnc2)C(=O)CN2C(=O)COc3ccccc32)o1	28.2µM*	-1.5%	3.1%	-22.2%	-2.5%	0.6
C#CCOCCOCCOCCNc1nc(N2CCOCC2)nc(N2CCN(C(=O)CCCCCCCCCCNC(=O)[C@@H]([C@H](C)CC)n3cc(CCCCCN)nn3)CC2)n1	nt	0.1%	-3.9%	-23.0%	-2.1%	0.3
c1nc(NCCc2cnc[nH]2)c2ccc(-c3ccc4c(c3)OCO4)cc2n1	nt	nt	nt	nt	6.3%	nt
CCN1CCn2c3c(c4cc(Cl)ccc42)CCCC31 (stereo not given)	-3.4%	15.8µM*	0.4%	-25.9%	-0.4%	0.3
CCN1CCN(S(=O)(=O)c2ccc(Oc3ccccc3OC)cc2)CC1	-22.0%	20µM*	6.0%	41.2%	5.3%	-4.3
CC(C)c1nc2sc3c(=O)n(N)cnc3c2c2c1COC(C)(C)C2	-4.1%	15.8µM*	-1.8%	-12.3%	-11.3%	-1.0
COc1ccc(OC)c(/C=C/c2ccc3ccccc3[n+]2C)c1	nt	0.6%	nt	nt	nt	nt
Cc1ccc(S(=O)(=O)N2CCN(c3nc(-c4cccs4)nc4ccccc34)CC2)c(C)c1	nt	?	nt	nt	-1.5%	nt
CN(C(=O)COC(=O)c1ccc2c(c1)OCO2)C1CCCCC1	nt	nt	2.1%	16.0%	2.8%	-0.6
COc1ccc2nc(-c3ccc(N(C)C)cc3)sc2c1	nt	nt	nt	nt	13.3%	nt
O=Cc1c[nH]c2ccccc12	nt	nt	nt	nt	2.8%	nt
CCc1ccccc1Nc1ncnc2c1cnn2-c1ccc(Cl)cc1	nt	31.6µM*	nt	nt	-3.2%	nt
N#Cc1nc(COc2ccc(Cl)cc2)oc1N1CCN(Cc2ccccc2)CC1	-0.7%	28.2µM*	-0.3%	-4.8%	9.8%	0.5
CCN(CC)CCCNC(=O)c1cc2c(-c3cccc(OC)c3)nn(C)c2s1	nt	4.9%	-0.8%	-55.8%	6.2%	-0.4
CC1=C(C#N)C(c2cccnc2)C2=C(N1)c1ccccc1C2=O (stereo not given)	6.0%	0.1%	-0.8%	11.0%	-0.3%	0.0
CCOC(=O)c1cc(C#N)c(SC(C(=O)N2CCCCC2)c2ccccc2)nc1C (stereo not given)	nt	-7.2%	nt	nt	nt	nt
CCc1ccccc1Nc1ccc(C(=O)O)cc1N	-5.4%	28.2µM*	-5.2%	34.7%	?	-2.9
Cc1ccccc1CS(=O)(=O)CCC(=O)N1CCN(c2ccc(N3CCOCC3)nn2)CC1	-3.7%	22.4µM*	1.3%	-9.1%	-0.8%	1.2
COc1ccccc1CNc1ccccc1F	3.7%	nt	8.1%	1.0%	-4.3%	-2.4
Cc1cc(N2CCCCCC2)nc2ccc(F)cc12	nt	28.2µM*	nt	-18.8%	-9.2%	-0.1
COc1ccc2oc(C(=O)OCC(=O)N3CC(C)CC(C)C3)c(C)c2c1 (stereo not given)	nt	14.1µM*	-1.1%	-0.7%	-0.6%	-2.9
COc1cccc(-c2cc(C(F)(F)F)nc(NCc3ccc(F)cc3)n2)c1	nt	28.2µM*	nt	nt	-0.9%	nt
Clc1cccc(Cl)c1CNC1CCCC1	-16.7%	3.5%	0.6%	-24.6%	-3.2%	103.8*
CC(C)n1c(SCC(=O)Nc2ccccc2)nc2c1c(=O)n(C)c(=O)n2C	14.1µM*	1.6%	0.7%	-21.1%	-11.5%	2.0
Cc1cc(C(=O)CN2CCCCC2)c(C)n1-c1ccc(F)cc1	-4.6%	25.1µM*	0.2%	-33.1%	8.3%	0.0
SMILES	PKM2 activator	ClpP mod	USP2a inh	Integrin act MD	Pin1 inhibitor	IL-2 act
COc1ccc(CNc2oc(-c3ccc(COc4ccc(OC)cc4)o3)nc2C#N)cc1	nt	22.4µM*	nt	nt	30.9%	nt
COc1cccc2c(=O)cc(C)n(CC(=O)Nc3ccccc3C)c12	1.3%	12.6µM*	-1.5%	-27.6%	-1.8%	-1.1
O=C(N/N=C/c1ccc(F)c(F)c1)c1cc2c(s1)-c1ccccc1CC2	-3.8%	31.6µM*	1.4%	18.0%	3.7%	2.9
Cn1c(=O)oc2cc(S(=O)(=O)Nc3ccc(Cl)cc3)ccc21	?	0.7%	0.1%	10.8%	0.0%	1.7
CCCn1cc(S(=O)(=O)c2ccccc2)c(=O)c2cc(F)c(N3CCCCCC3)cc21	nt	28.2µM*	nt	nt	14.8%	nt
Cc1ccc2[nH]c(=O)c(CN(CCCO)Cc3nnnn3Cc3ccccc3)cc2c1	nt	-21.1%	nt	nt	10.2%	nt
CSc1nc2nccc(-c3ccc(-c4ccccc4)cc3)n2n1	2.1%	28.2µM*	3.3%	-25.6%	32.3%	0.5
Cc1ccc(-c2nnc3ccc(SCC(=O)c4ccccc4)nn23)cc1	nt	-24.5%	nt	nt	14.6%	nt
COc1ccccc1N(CC(=O)NCCN1CCOCC1)S(=O)(=O)c1ccc(C)cc1	nt	-1.8%	1.7%	?	-4.4%	0.5
COc1ccc(CN(Cc2ccccc2)C(=O)c2ccccc2N)cc1COc1ccc(NC(C)=O)cc1	nt	nt	nt	nt	-1.8%	nt
O=c1c2c3nc4ccccc4nc3n(-c3ccc4c(c3)OCCO4)c2ncn1CC1CCCO1 (stereo not given)	0.9%	nt	?	nt	nt	nt
CCCOC(=O)C1=C(C)NC2=C(C(=O)CC(C)(C)C2)C1c1ccc(N(C)C)cc1 (stereo not given)	2.2%	-4.6%	-1.3%	-4.2%	-5.3%	-0.2
Cn1nnnc1Sc1ncnc2scc(-c3cccc(Cl)c3)c12	nt	nt	nt	nt	-9.4%	nt
Cc1ccc(NC(=O)COC(=O)c2ccccc2OCC(=O)Nc2ccc(Br)cc2)c(Br)c1	nt	1.6%	nt	nt	nt	nt
Cc1cc2cc(C#N)c(N3CCN(S(C)(=O)=O)CC3)nc2cc1C	-3.6%	20µM*	5.7%	2.1%	4.0%	2.2
O=C(CCN=C1NS(=O)(=O)c2ccccc21)OCc1nnc(-c2ccc([N+](=O)[O-])cc2)o1	nt	28.2µM*	0.7%	-3.4%	?	-4.7
COc1ccc(CCN(C)C(=O)CSc2nnc(C3CC3)n2N)cc1OC	nt	25.1µM*	-0.4%	-7.2%	0.6%	-2.2

Screening results: PubChem, National Center for Advancing Translational Sciences (NCATS)
